# This is one part of a sample in which hits are shown more often than they occur.
# VACV E9 pol inh: blocks vaccinia virus processive DNA synthesis; in vitro processive DNA synthesis, absorbance read-out; active compounds read low; normalized absorbance, % (test concentration not listed); 46,000 compounds, 0.94% hits; in the data active = normalized absorbance mostly below about 85%, no sharp cut-off; inactive = mostly above about 86%
# Active calls of the source: *.
SMILES,VACV E9 pol inh
COc1ccc2c(c1)CCCN2Cn1nc(-c2ccccc2)n(-c2ccccc2)c1=S,100
O=S(=O)(NCCN1CCCC1)c1cc2ccccc2s1,112
S=C(Nc1ccccc1)Nc1ccccc1-c1nc2ccccc2[nH]1,68*
c1cc(N2CCOCC2)ccc1NC1=NCCS1,89
CCN(CC)c1ccc2nc(C)c(=O)oc2c1,105
CN1CCc2c(sc(NC(=O)c3ccc4ncsc4c3)c2C(N)=O)C1,85*
COc1ccccc1C(=O)CSc1ccc(Cl)cc1,80
Nc1ncnc2c1ncn2C1C=CC(CO)O1 (stereo not drawn),101
O=c1oc2ccccc2cc1-c1csc(-c2ccccc2)n1,101
O=C1CC(c2ccccc2)c2c(ccc3ccccc23)N1 (stereo not drawn),84*
CC(C)(C)C(=O)COC(=O)c1ccc(Cl)cc1N,103
O=C(Cc1ncc(C(F)(F)F)cc1Cl)NC1CCCC1,99
Oc1c(Cl)cc(Cl)cc1C(O)(C(F)(F)F)C(F)(F)F,84*
CCCCN(Cc1cc2cc(OC)ccc2[nH]c1=O)C(=O)c1cccc(Cl)c1,100
CCOC(=O)c1c(N2C(=O)C=CC2=O)sc(C)c1-c1ccccc1,99
Oc1cccc(-c2ccc3ccccc3n2)c1,97
O=C(CN1C(=O)/C(=C\c2cccs2)SC1=S)Nc1ccc2c(c1)OCO2,102
COC(=O)c1cc2c(Cl)nc3ccc(C)cc3c2s1,91
N=C1S/C(=C/c2ccco2)C(=O)N1c1nccs1,52*
O=C(O)CCNc1ccccc1C(=O)O,100
Cc1c(C(=O)/C=C/N(C)C)nnn1-c1ccccc1,96
COc1cccc2sc(NC(=O)c3ccc(Br)cc3)nc12,103
O=C(c1ccco1)N1CCN(C(=O)c2cc(F)c(F)c(F)c2F)CC1,110
CC(=O)SC(CC(=O)O)c1nc2ccccc2s1 (stereo not drawn),100
O=C(COCC(=O)N1CCc2ccccc21)N1CCc2ccccc21,101
SMILES,VACV E9 pol inh
COc1ccc(OC)c(S(=O)(=O)c2c(OC)ccc(OC)c2C(=O)O)c1,101
Clc1ccc2oc(-c3ccccc3)cc(=NCc3ccco3)c2c1,90
CN(C1CCCCC1)S(=O)(=O)c1ccc(F)c(F)c1,93
N#CCOc1ccc2c(C#N)c3ccccn3c2c1,106
O=C1OC(c2ccccc2)OC(=O)C1=C/C=C/c1ccccc1 (stereo not drawn),100
N/C(=N\c1nc(=O)c2ccccc2s1)NC(=O)c1ccc(Cl)c(Cl)c1,100
COc1ccc2c(c1)c1c3n2CCN=C3N(C)CC1,58*
CCOC(=O)c1cnn(C(=O)c2ccc(-n3c(C)ccc3C)cc2)c1N,66*
CSc1nc2c(c(=O)n1Cc1ccccc1)C(C)(C)Cc1ccccc1-2,100
O=C(COc1ccc2ccc(=O)oc2c1)c1ccccc1Cl,99
COC(=O)c1ccc(Cn2cc(Br)cn2)cc1,96
CCN1CCN(CC(O)COc2ccc(-c3ccccc3)cc2)CC1 (stereo not drawn),96
Oc1ccc(Br)cc1C=Nc1cc2c(cc1Br)OCCO2,100
CN1CCc2c(n(CC(O)CN3CCCC3)c3ccccc23)C1=O (stereo not drawn),84
NC(=O)NC(=O)Cc1ccccc1,102
Cc1ccc(C(=O)OCC(=O)NCc2ccccc2Cl)s1,109
Cc1nn(-c2ccccc2)c(OC(=O)c2cccs2)c1Sc1ccccc1,101
CC(C)(C)C1CCC(OC(=O)c2ccco2)CC1 (stereo not drawn),102
O=C1c2cccc3cccc(c23)C(=O)N1NCCO,80*
CN1CCN(Cc2c3ccccc3cc3ccccc23)CC1,88
CC(=O)Nc1ccc(-n2c(C)ccc2C)c(C(=O)O)c1,49*
Cc1cc(OCC(=O)NC(Cc2c[nH]c3ccccc23)C(=O)O)cc(C)c1Cl (stereo not drawn),60*
O=C(Cn1nc(C(F)(F)F)c2c1CCCC2)N(Cc1ccccc1)Cc1ccccc1,106
NC(Cc1ccccc1F)C(=O)O (stereo not drawn),99
C=CCn1c2ccccc2c2nnc(SCC(=O)NC3=NN=C(c4ccccc4)CS3)nc21,99
SMILES,VACV E9 pol inh
O=C(O)c1ccccc1NCCO,90
Cc1nc2ccccc2cc1C(=O)NCc1ccccn1,109
CC(=O)Nc1nc(-c2ccccc2)c(C(=O)c2ccccc2)s1,99
Cc1ccc(C)c2[nH]c(=O)c(CCNC(=O)C(C)Oc3ccccc3)cc12 (stereo not drawn),100
COc1cccc(/C=C2\C(=O)NC(=O)N(C)C2=O)c1,100
CC1CCc2sc(NC(=O)C(C)C)c(C(N)=O)c2C1 (stereo not drawn),100
CC(C)NC(=O)c1cc2c(s1)-c1ccccc1SC2,94
CC(O)(CNC12CC3CC(CC(C3)C1)C2)c1ccc(Cl)cc1 (stereo not drawn),107
O=C(O)c1ccc(C2Nc3ccccc3C3C=CCC32)cc1 (stereo not drawn),10*
NS(=O)(=O)c1ccc2nc(NC(=O)c3ccc(Br)cc3F)sc2c1,98
O=C(O)c1ccccc1NCc1ccc(Cl)cc1,53*
O=C(COC(=O)C1CCCCC1)Nc1cc(Cl)cc(Cl)c1,108
CCN1C=C/C(=C\c2cc[n+](CC)c3ccccc23)c2ccccc21,65*
CC1(C)CC2CC(C)(CN2C(=O)CSc2ncnc3ccccc23)C1 (stereo not drawn),83
COc1ccc(COCC(O)CN2C(C)CCCC2C)cc1OC (stereo not drawn),100
CCN(CC)c1ccc(N=Cc2cc(C)n(-c3ccc(OC(C)=O)cc3)c2C)cc1,100
CC(C)N=Cc1c(O)[nH]c2ccccc12,100
Cc1cc(=O)oc2cc(OC(=O)CSC(=N)N)ccc12,101
COc1ccc(-c2nn(-c3ccccc3)cc2C=Nc2ccc(O)cc2)cc1,107
CC(=O)Nc1ccc(Cl)c(Cl)c1,99
CCOC(=O)N1CCN(S(=O)(=O)c2ccccc2)CC1,100
CCOc1cc(/C=C2\SC(=S)NC2=O)cc(Cl)c1OC(=O)c1ccc(OC)cc1,100
CN(C)c1ccc(/C=C2/S/C(=N/O)NC2=O)cc1,100
CS(=O)(=O)N1CCN(c2ccccn2)CC1,100
c1cc[n+](C[n+]2ccccc2)cc1,103
SMILES,VACV E9 pol inh
Cc1cc(SCC(=O)Nc2ccccc2)c2ccccc2n1,102
Cc1onc(C(=O)N(C)C)c1-c1ccnc(=S)[nH]1,88*
CCCC(C#CCN1CCCCC1)OC(C)=O (stereo not drawn),100
CC(C)Nc1ccc(Nc2ccnc3cc4ccccc4cc23)cc1,10*
COC(=O)c1cc(-c2cccnc2)nc2ccccc12,96
O=C(CC(=O)c1ccccc1)Nc1cc(C(F)(F)F)ccc1Cl,100
COC(=O)C1=C(O)c2ccccc2S(=O)(=O)N1,97
c1ccc(CNc2ccc3c(ccc4c5ccccc5[nH]c34)n2)cc1,54*
N#CCc1nc2ccc(F)cc2c(=O)[nH]1,72
CCC(C)(C#CCN1CCN(C)CC1)OC1CCCCO1 (stereo not drawn),102
CC1CCCCN1C(=O)c1cccc2c1SCCC2=O (stereo not drawn),111
COc1ccc2cc3cc(C(=O)NCCCN4CCCCCC4)sc3nc2c1,40*
CCCNC(=O)c1cc(C)nn1-c1ccccc1,101

# Screening results as filed in PubChem.
